Bioassay records as filed in PubChem BioAssay.
RGS4 inhibitor: inhibitors of human regulator of G protein signaling 4 | Transcreener GDP fluorescence polarization, RGS4-accelerated GTP hydrolysis | Potency, µM (top dose mostly 114 µM), without a hit: at the highest dose activity change, negative = inhibition, usual class: inhibitors | 390,000 tested, 0.039% active | AID 504845; active = well fitted inhibition curve with a large enough effect; inconclusive = small, poorly fitted or top-dose-only effect; inactive = no such curve, though single readings can be large or run the other way; note: potency is the fitted concentration of half-maximal effect; % is set by controls: 0 for no effect and ±100 for the full control effect; nearly all actives have a fitted effect of over 75% in size
Target sequence (P49798 whole entry, looked up): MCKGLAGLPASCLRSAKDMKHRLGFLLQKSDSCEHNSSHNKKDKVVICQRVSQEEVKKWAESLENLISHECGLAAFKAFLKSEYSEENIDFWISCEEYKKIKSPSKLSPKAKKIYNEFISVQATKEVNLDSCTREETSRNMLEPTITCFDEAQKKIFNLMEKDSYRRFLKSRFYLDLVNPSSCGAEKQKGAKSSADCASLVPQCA
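MLSMR compounds (23 nl, pin-transferred) preincubated 10 min at room temperature with a 500nM (2x) first reagent, then RGS4 at 900nM (2x) plus Transcreener GDP mix added; fluorescence polarization (620/688 nm) read before and after 90 min at 30 °C.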
D3 antag: blocks the human D3 dopamine receptor. P35462. D3R cells, DiscoveRx beta-arrestin luminescence, antagonist mode; hits give low values. max response, negative = inhibition, %. 360,000 tested, 2.5% active. AID 652054; in the data active = max response below about -50%; inconclusive = no clear call, values can overlap the other calls; note: % is set by controls: 0 for no effect and ±100 for the full control effect
Target sequence (P35462 whole entry, looked up): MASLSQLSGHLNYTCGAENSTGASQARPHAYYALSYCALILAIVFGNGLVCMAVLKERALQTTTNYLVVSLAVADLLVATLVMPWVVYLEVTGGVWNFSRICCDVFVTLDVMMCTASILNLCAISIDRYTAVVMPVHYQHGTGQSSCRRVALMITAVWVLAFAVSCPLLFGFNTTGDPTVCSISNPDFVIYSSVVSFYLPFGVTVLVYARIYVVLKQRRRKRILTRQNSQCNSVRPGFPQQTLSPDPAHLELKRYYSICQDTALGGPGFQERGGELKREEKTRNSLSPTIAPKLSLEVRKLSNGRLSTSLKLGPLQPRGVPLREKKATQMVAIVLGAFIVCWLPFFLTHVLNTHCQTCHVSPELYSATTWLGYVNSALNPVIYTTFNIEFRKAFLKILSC
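Cells plated overnight at 1500 cells/well, then exposed to library compounds with dopamine controls for 90 minutes at 37 degrees C. DiscoveRx reagent added for 30–60 minutes at room temperature; luminescence read, quantitative HTS format.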
DRD3 agonist: activates the human D3 dopamine receptor | D3R DiscoveRx beta-arrestin cells, luminescence, 90 min | max activation, % | 410,000 tested, 0.58% active | AID 652048 | P35462; in the data active = max activation above about 30%; note: 0% is about no effect
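Agonist mode: compounds and dopamine controls were applied to plated cells for 90 min at 37 degrees C after an overnight attachment at 1500 cells/well. Luminescent read-out followed 30 - 60 minutes at room temperature with DiscoveRx detection reagent.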
uPA generation: blocks generation of uPA at the cell surface; Potency, µM (doses to about 38.3 µM), without a hit: top-dose activity change, negative = inhibition, hits mostly inhibitors; 330,000 tested, 0.31% active; cell surface uPA generation assay, qHTS; active = well fitted inhibition curve with a large enough effect; inconclusive = small, poorly fitted or top-dose-only effect; inactive = no such curve, though single readings can be large or run the other way; tested in mouse RAW 264.7 cells; note: potency is the fitted concentration of half-maximal effect; % is set by controls: 0 for no effect and ±100 for the full control effect; nearly all actives have a fitted effect of over 55% in size
* hit, by the source's call; ? = inconclusive; nt = no result given; ! = not active in a repeat; [ ] = another dose, or the depositor's remark. Rows were chosen to be rich in hits. Some 3.1% of all compounds tested hit in one or more screens of this group.

SMILES	RGS4 inhibitor	D3 antag	DRD3 agonist	uPA generation
CCCCOc1ccc(C(=O)Nc2cc(C)c(OCC(=O)N3CCOCC3)c(C)c2)cc1	-17%	10	3	-5%
O=[N+]([O-])c1ccccc1CN1CCN(Cc2c[nH]c3ccccc23)CC1	10%	?	-11	-15%
Cc1cccc2cc(C#N)c(N3CCN(C)CC3)nc12	29%	-72*	-8	0%
Cc1ccc(Cl)cc1N1CCN(C2(c3ccccc3)C(=O)c3ccccc3C2=O)CC1	8%	nt	-14	nt
O=[N+]([O-])c1ccc(N2CCNCC2)cc1Sc1nc2ccccc2[nH]1	24%	-66*	-16	6%
COc1ccccc1CNc1nc2ccccc2c2nc(-c3cccnc3)nn12	-8%	nt	2	nt
COc1ccc(Cl)cc1NC(=O)Cn1cc(C(=O)c2ccncc2)c(=O)c2cc(C)ccc21	4%	nt	-13	nt
COc1[nH]c2ccc(F)cc2c1C(=O)OCC1CCN(CCNS(C)(=O)=O)CC1	4%	-55*	-74	-12%
COc1cc(C2NC(=O)c3c(sc4c3CCN(C)C4)N2)cc(Br)c1OC(=O)c1ccc(C)cc1 (configuration not stated)	-26%	nt	6	nt
O=C(NCCn1cc(SCc2ccccc2)c2ccccc21)c1c(F)cccc1F	5%	24	1	?
COc1cccc(C(=O)Oc2c(Br)cc(Br)cc2/C=N/NC(=O)c2cc(C)[nH]n2)c1	21%	-12	-3	4µM*
COc1ccc(S(=O)(=O)NC2CCN(Cc3ccccc3)CC2)cc1NC(C)=O	-3%	24	-9	8%
CCOc1[nH]n(-c2ccccc2)c(=O)c1C=Nc1ccc(C)cc1	3%	13	-4	6%
Cc1cc2oc(=O)cc(CN3CCCCC3)c2cc1O	2%	-13	-4	-8%
CN(CCNC(=O)c1ccc(CS(=O)(=O)c2ccc(Br)cc2)o1)CCc1ccccc1	-41%	-55*	-14	0%
Cc1cccc(-n2ncc3c(N(C)C4CCCCC4)ncnc32)c1	-12%	14	4	1.4µM*
Cc1ccc(S(=O)(=O)N/N=C2/CC(c3ccccc3)Oc3ccccc32)cc1[N+](=O)[O-] (configuration not stated)	-13%	-83*	-4	3%
COc1ccccc1CNC(=O)C1CCC(=O)N(CCCN2CCCC2=O)C1 (configuration not stated)	0%	6	3	2%
O=C(Nc1nc2c(F)cccc2s1)c1ccc([N+](=O)[O-])o1	-6%	?	-7	-11%
CCOC(=O)c1ccc(NC(=O)C2CCN(C(=O)N3CC(C)Oc4ccc(C)cc43)CC2)cc1 (configuration not stated)	5%	nt	4	nt
O=C(CSc1ncn[nH]1)N1CCCCC1	-46%	6	8	-1%
Clc1cccc(N2CCN(Cc3nnc(-c4ccccc4)o3)CC2)c1	22%	?	24	15%
Cc1cccc(/N=C/c2c(O)ccc3oc4c(c23)CCCC4)n1	-48%	?	-7	3%
CN1CCc2nc(SCc3ccc(Cl)cc3)c(C#N)c(-c3cccs3)c2C1	?	-60*	-38	nt
CCCCCCOc1ccc(C(=N)N(CCCC)CCCC)c2ccccc12	nt	nt	12	nt
SMILES	RGS4 inhibitor	D3 antag	DRD3 agonist	uPA generation
CC(=O)N1CC=CC1(C)C(=O)NCc1cc(F)cc(C(F)(F)F)c1 (configuration not stated)	8%	-28	-1	6%
Cc1ccc(NC(=O)c2nc(S(=O)(=O)Cc3ccccc3)ncc2Cl)cc1	?	-86*	-31	-5%
O=[N+]([O-])c1cccc(CN2CCN(c3cccc4[nH]ccc34)CC2)c1	40%	-97*	-6	15%
CCCCNC(=O)C(CC)Sc1nnc(-c2cccc(F)c2)c(-c2cccc(F)c2)n1 (configuration not stated)	-11%	nt	4	nt
Cc1ccc(C(=O)Nc2c(-c3ccc(Cl)cc3)[nH][nH]c2=O)cc1	nt	-70*	-11	nt
Cc1nc2ccccc2c(=O)n1CCCN1CCOCC1	14%	5	4	6%
COc1ccnc(Oc2ccccc2)c1C(=O)N/C=N/OCc1ccc(F)cc1Cl	4%	5	46*	5%
COc1ccccc1CNS(=O)(=O)c1cc(C)ccc1OC	0%	36	1	-5%
COc1cc(NC(=O)NCC2CCN(Cc3ccccc3Cl)CC2)cc(OC)c1OC	16%	-7	-12	-23%
COc1ccc(NC(=O)CN2CCc3ccccc3C2)cc1	-15%	-80*	-5	-22%
O=c1c2c3c(sc2n(CCN2CCCC2)c(=O)n1Cc1ccco1)CCCCC3	-7%	-64*	-10	2%
Cc1ccc(Cc2cnc(NC(=O)C3Cc4ccc(C)cc4C(=O)O3)s2)cc1 (configuration not stated)	-6%	nt	1	nt
Cc1ccc(Cl)cc1NC(=O)C1CCN(C(=O)c2cnn(-c3ccccc3)c2-n2cccc2)CC1	-5%	nt	1	nt
Cc1ccc(NC(=O)/C(C#N)=C/c2ccc(-c3ccc(Cl)c(C(=O)O)c3)o2)cc1C	-4%	nt	-12	nt
CCOC(=O)C1CCN(Cc2ccc3ccccc3c2)CC1	-5%	-75*	-26	7%
CC1COCC(C)N1C(=O)c1cccnc1 (configuration not stated)	nt	-125*	1	nt
Cc1ccc(NN2C(=O)C=CC2=O)cc1	-5%	11	0	-1%
COc1ccccc1N=Nc1nc(-c2ccccc2)c(-c2ccccc2)[nH]1	-20%	-75*	-30	-7%
COc1cc2[nH]c(=S)n(C3CC3)c(=O)c2cc1OC	?	-58*	-12	-10%
COc1cc(C(=O)NCC(c2ccco2)N2CCCC2)ccc1OCc1ccc(Cl)cc1Cl (configuration not stated)	-3%	?	-2	?
Cc1c(N)nc([C@H](CC(N)=O)NC[C@H](N)C(N)=O)nc1C(=O)N[C@H](C(=O)N[C@H](C)[C@@H](O)[C@H](C)C(=O)N[C@H](C(=O)NCCc1nc(-c2nc(C(=O)NCCCCN=C(N)N)cs2)cs1)[C@@H](C)O)[C@@H](O[C@@H]1O[C@@H](CO)[C@@H](O)[C@H](O)[C@@H]1O[C@H]1O[C@H](CO)[C@@H](O)[C@H](OC(N)=O)[C@@H]1O)c1cnc[nH]1	nt	nt	13	nt
Cc1c(C(=O)N2CCN(Cc3cccs3)CC2)oc2ccccc12	-2%	-79*	-24	-3%
CCCCN(C(=O)c1ccccc1Cl)C(CC(C)C)c1nc2ccccc2[nH]1 (configuration not stated)	nt	8	48*	nt
Cc1cc2nc(C3CCN(CC4COc5ccccc5O4)CC3)[nH]c2cc1C (configuration not stated)	-6%	-50*	-1	?
Cc1c(C)n(C)c2ccc(C(=O)NCCCN3CCN(c4ccc(F)cc4)CC3)cc12	21%[11.4 µM]	-56*	-19	-5%
Cc1ccc(-c2cc(-c3ccccc3)c(C#N)c(Br)n2)cc1	-8%	9	4	1%
c1ccc(-c2ncc(CN3CCN(c4ccccn4)CC3)[nH]2)cc1	-9%	-105*	-12	17%
CCOc1cc(/C=C2/SC(=S)N(CC3CCCO3)C2=O)ccc1O (configuration not stated)	-10%[56.9 µM]	-64*	-2	?
CC1(C)CC(=O)C2=C(C1)OC1=C(C(=O)CC(C)(C)C1)C2c1ccc(O)c([N+](=O)[O-])c1	7%	0	0	3%
